Screening data (PubChem BioAssay)
14-3-3 PPI: alters human 14-3-3 gamma binding to Raf peptide | AID 422 | inhibition, % at 40 µM | hit rate 0.19% among 160,000 | FP, 14-3-3gamma / TMR-pS259-Raf peptide binding; in the data active = inhibition above about 30%;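 also: 0% = protein plus tracer without compound and 100% = blank with tracer alone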
Target sequence (P61981 whole entry, looked up): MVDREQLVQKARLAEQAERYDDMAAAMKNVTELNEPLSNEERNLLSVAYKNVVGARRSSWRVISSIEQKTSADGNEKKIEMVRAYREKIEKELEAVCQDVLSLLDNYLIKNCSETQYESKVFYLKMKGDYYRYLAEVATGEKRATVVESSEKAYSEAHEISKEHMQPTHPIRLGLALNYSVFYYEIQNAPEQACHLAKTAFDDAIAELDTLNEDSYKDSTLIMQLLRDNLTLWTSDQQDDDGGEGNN
Numbers without * were called inactive; ! = not active in a repeat. This excerpt belongs to a sample that is enriched for hits.

Results for COc1ccc(C2CC(c3ccc(Br)cc3)=NN2S(=O)(=O)c2ccccc2)cc1OC (stereo not drawn) ?
14-3-3 PPI: 0.7

Results for Cc1ccc2[nH]c(=O)c3cc(C(=O)O)sc3c2c1 ?
14-3-3 PPI: -9.1

What do the screens show for `Cc1c(NC(=O)c2ccccc2)cc(S(=O)(=O)c2ccc(Cl)cc2)c(O)c1C`?
14-3-3 PPI: -12.2

How did Cc1nn(C)c(C)c1S(=O)(=O)N1CC=C(c2ccccc2)CC1 do in these assays?
14-3-3 PPI: 4.5

What do the screens show for `CCOc1ccccc1C(=O)NCCn1c(C)cc2ccccc21`?
14-3-3 PPI: -5.5

What do the screens show for `CCCc1ccc(O)c(N=Cc2cc(Br)cc(OC)c2O)c1`?
14-3-3 PPI: 85.4*

What do the screens show for `O=C1NC(c2ccc(O)cc2)C(C(=O)c2ccccc2)C(O)(C(F)(F)F)N1` (stereo not drawn)?
14-3-3 PPI: 4.6

How did C[n+]1ccccc1-c1nc2ccccc2s1 do in these assays?
14-3-3 PPI: -13.5

Results for COc1ccc(-c2n[nH]c3c2C(c2ccc(OC)cc2)N(c2ccc(Br)cc2)C3=O)cc1 (stereo not drawn) ?
14-3-3 PPI: 0.3

Results for c1ccc(CNc2ncnc3ccccc23)cc1 ?
14-3-3 PPI: -4.9

Results for Cc1ccccc1CNC(=O)c1ccc(N(C)S(=O)(=O)c2ccccc2)cc1 ?
14-3-3 PPI: -4.5

Results for Cc1cc(C)cc(NC(=O)Cn2c3ccccc3c(=O)c3ccccc32)c1 ?
14-3-3 PPI: -16.1

How did Nc1ccc(Oc2ccc3nc4cc(N5CCOCC5)c(N5CCOCC5)cc4nc3c2)cc1 do in these assays?
14-3-3 PPI: -82.8

What do the screens show for `CCOC(=O)c1c(NC(=O)C2CC=CCC2C(=O)O)sc(C)c1-c1cc(C)ccc1C` (stereo not drawn)?
14-3-3 PPI: -20.0

How did O=C1C(=O)N(CCc2ccccc2)C(c2ccc3c(c2)OCO3)/C1=C(\O)c1ccccc1 (stereo not drawn) do in these assays?
14-3-3 PPI: -3.4

What do the screens show for `COc1ccc(C2N(C(=O)c3ccccc3)CCN2S(=O)(=O)c2ccc(C)cc2)cc1` (stereo not drawn)?
14-3-3 PPI: 10.7

What do the screens show for `Cc1cc(Br)ccc1N1C(=O)C2CC=CC(C)C2C1=O` (stereo not drawn)?
14-3-3 PPI: -6.3

Results for O=C(COc1ccc([N+](=O)[O-])cc1)Nc1cccnc1 ?
14-3-3 PPI: 30.6*

Results for O=C1c2cccc3c([N+](=O)[O-])ccc(c23)C(=O)N1c1ccccc1 ?
14-3-3 PPI: 4.2

Results for COc1ccc2oc(=O)c(C(=O)C[n+]3ccc(N(C)C)cc3)cc2c1 ?
14-3-3 PPI: 40.7*

What do the screens show for `COc1ccc(OC)c(C2C3=C(CCCC3=O)Nc3ccc4nc(C)ccc4c32)c1` (stereo not drawn)?
14-3-3 PPI: -6.1

What do the screens show for `COCCNc1ncnc2ccc(Br)cc12`?
14-3-3 PPI: 8.4

What do the screens show for `CCOc1ccc2[nH]c(=O)c(CN(CC3COCCO3)C(=O)C3CC3)cc2c1` (stereo not drawn)?
14-3-3 PPI: 39.5*

Results for CCOc1ccc2[nH]c(=O)c(CN(C(=O)N3CCOCC3)C3CC3)cc2c1 ?
14-3-3 PPI: -6.7

Results for CCCCSc1nnc2c(n1)OC(c1ccccc1OC)Nc1ccccc1-2 (stereo not drawn) ?
14-3-3 PPI: -0.7

How did O=C(NCc1cccs1)c1cc(S(=O)(=O)N2CCOCC2)ccc1F do in these assays?
14-3-3 PPI: -6.8

Results for Cc1sc2nc(SCC(=O)N3CCN(CCO)CC3)n(-c3ccccc3)c(=O)c2c1C ?
14-3-3 PPI: -3.5

What do the screens show for `CCOc1ccc(-c2nc3cc(N=Cc4cc([N+](=O)[O-])ccc4O)ccc3o2)cc1`?
14-3-3 PPI: -7.0

How did COc1ccc(S(=O)(=O)N=C2C=C(Nc3ccc(O)cc3)C(=O)c3ccccc32)cc1 do in these assays?
14-3-3 PPI: 13.7

Results for O=C(O)c1ccc2c(c1)C1C=CCC1C(c1ccncc1)N2 (stereo not drawn) ?
14-3-3 PPI: -2.2

How did C=CCN1C(=O)c2ccccc2Sc2ccc(C(=O)NC)cc21 do in these assays?
14-3-3 PPI: 6.5

How did CN1c2ccccc2C(C)(C)C12C=Nc1c(ccc3ccccc13)O2 (stereo not drawn) do in these assays?
14-3-3 PPI: 83.9*

What do the screens show for `COc1cc2c(cc1OC)C(C(=O)NCCCN1CCN(C)CC1)C(c1cccs1)N(C)C2=O` (stereo not drawn)?
14-3-3 PPI: -2.8

How did CSc1nnc2c3ccccc3n(CCc3ccccc3)c2n1 do in these assays?
14-3-3 PPI: 2.8

How did Cc1cc(C)cc(-n2ccnc2SCC(=O)NC2CCCC2)c1 do in these assays?
14-3-3 PPI: 30.7*

Results for O=C(O)C1Cc2c([nH]c3ccccc23)CN1 (stereo not drawn) ?
14-3-3 PPI: -1.6

What do the screens show for `CCCCCSc1nnc2c(n1)OC(c1cccc(C)n1)Nc1ccccc1-2` (stereo not drawn)?
14-3-3 PPI: 36.4*

Results for CCOC(=O)c1c(NC(=O)c2ccc(S(=O)(=O)N3CCc4ccccc43)cc2)sc2c1CCCC2 ?
14-3-3 PPI: -0.1

Results for COc1ccc(S(=O)(=O)N2CCN(Cc3cc(Br)ccc3OC)CC2)cc1 ?
14-3-3 PPI: 10.1

How did O=C(Nc1cccc(Cl)c1)c1ccc(F)c(S(=O)(=O)N2CCCc3ccccc32)c1 do in these assays?
14-3-3 PPI: -8.2

What do the screens show for `CCOC(=O)C1=C(C)NC2=C(C(=O)CCC2)C1c1cc2c(cc1Br)OCO2` (stereo not drawn)?
14-3-3 PPI: -0.4

What do the screens show for `CC(C(=O)N1CCOCC1)N1C(=O)c2ccccc2C1=O` (stereo not drawn)?
14-3-3 PPI: -4.8

How did N#Cc1c(N=Cc2cc([N+](=O)[O-])ccc2O)sc2c1CCCC2 do in these assays?
14-3-3 PPI: -13.5

What do the screens show for `Cc1c(Cl)c([N+](=O)[O-])nn1CCCC(=O)Nc1cc(Br)ccc1O`?
14-3-3 PPI: -15.6

What do the screens show for `O=C(C1CC1)N1CCc2cc(Br)cc(S(=O)(=O)NCCc3ccc(Cl)cc3)c21`?
14-3-3 PPI: -3.4

What do the screens show for `O=C(COc1ccccc1Cl)Nc1ccc(NC(=O)c2nccs2)cc1`?
14-3-3 PPI: -15.7

Results for COc1ccccc1-n1c(C)nc2cc(C(=O)O)ccc21 ?
14-3-3 PPI: 39.6*

What do the screens show for `COC(=O)c1c(NC(=O)c2cccc([N+](=O)[O-])c2)sc(C)c1C`?
14-3-3 PPI: -16.7

What do the screens show for `CCCN1C(=O)C2(c3ccccc31)N1CC3(C)CN2CC(C)(C1)C3=O` (stereo not drawn)?
14-3-3 PPI: 0.2

Results for CC1CCCCN1CCNC(=O)c1ccc2c(c1)ncn2C1CCCC1 (stereo not drawn) ?
14-3-3 PPI: 3.6

How did COC(=O)c1ccc2c(c1)SC1=C(CCCC1=O)N2 do in these assays?
14-3-3 PPI: 33.4*

Results for N#Cc1c(/N=C/c2ccco2)sc2c1CCCCC2 ?
14-3-3 PPI: -6.6

How did Cc1ccc(C2C3CN(C(C)C)CC=C3C(C#N)=C(N)C2(C#N)C#N)cc1 (stereo not drawn) do in these assays?
14-3-3 PPI: 36.1*

How did CCCCCOc1ccccc1Cn1c(=O)oc2ccccc21 do in these assays?
14-3-3 PPI: 6.0

How did CC(=O)Nc1ccc(C(=O)Nc2ccc(C(C)C)cc2)cc1 do in these assays?
14-3-3 PPI: -3.9

How did Cc1cc([N+](=O)[O-])ccc1NC(=O)c1ccc(F)cc1 do in these assays?
14-3-3 PPI: 4.0

What do the screens show for `O=C(O)CCCNc1cc(N2CCN(C3CCCCC3)CC2)c2noc3c2c1C(=O)c1ccccc1-3`?
14-3-3 PPI: -103.7

What do the screens show for `Cc1ccc(OCC(=O)Nc2ccccc2)c(Br)c1`?
14-3-3 PPI: 0.1

What do the screens show for `COc1ccc(C(=O)N2CCN(C(=O)c3cccc(F)c3)CC2)cc1OC`?
14-3-3 PPI: 4.5
